# Several values for one entry are separate records, joined by “and”; a condition that tells them apart may be missing. Equal values may be shown once. Inconclusive results are not listed. Activity calls are given as the source filed them. Calls follow the shape of the dose curve; as a rule, active = well fitted curve in the direction sought with a large enough effect; inconclusive = small, poorly fitted or top-dose-only effect, or another doubt; inactive = no such curve, though single readings can be large; an effect the other way counts as inactive or inconclusive.
# What was measured:
# [1] = molecular target: Cellular tumor antigen p53 (Homo sapiens) (UniProt P04637); test: Primary qHTS for small molecule compounds that upregulate eGFP-tagged delta133p53alpha (in N-terminal) cells. (AID 2060322); settings: NCI-H358 eGFP-delta133p53alpha fluorescence, 24 h; activation: hits give high values; also: nearly all actives have a fitted effect of over 75% in size; also: potency is read from the fitted curve at half-maximal effect;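 as to activation: series mostly up to about 56 µM; 0% = DMSO vehicle and 100% = reference activator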
# Procedure, shortened: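 NCI-H358 cells pre-induced 24 h with 10 ng/ml doxycycline to express N-terminal eGFP-delta133p53alpha, then dosed 24 h at 37C without doxycycline; fixed, Hoechst-stained, GFP intensity by laser scanning cytometry, normalized to DMSO (0%) and 57.5 uM 5-azacytidine (100%).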
# [2] = molecular target: Retinaldehyde dehydrogenase 3 (Homo sapiens) (UniProt P47895); test: qHTS for Inhibitors of the Aldehyde Dehydrogenase Family (ALDH1A3) Confirmatory screens (AID 2061311); also: potency is read from the fitted curve at half-maximal effect; nearly all actives have a fitted effect of over 60% in size
# [3] = molecular target: Aldehyde dehydrogenase, mitochondrial (Homo sapiens) (UniProt P05091); test: qHTS for Inhibitors of the Aldehyde Dehydrogenase Family (ALDH2) Primary screen (AID 2061308);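 also: plate controls were vehicle for no effect and reference inhibitor for full effect; nearly all actives have a fitted effect of over 55% in size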
# [4] = BET inhibitor-based combinations targeting novel dependencies in MECOM-rearranged (r) AML: MV-4-11 cell line (AID 2202233); also: potency is read from the fitted curve at half-maximal effect; nearly all actives have a fitted effect of over 45% in size
# Procedure, shortened: (§1)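 Using pin-tool transfer, drugs were added in 11 doses to cells (500/well), incubated 48 hr, and assessed with CellTiter-Glo. Z-AUC is a mean-centring transformation applied separately to each screened line.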
# [5] = BET inhibitor-based combinations targeting novel dependencies in MECOM-rearranged (r) AML: AML-194 cell line (AID 2202237; also: nearly all actives have a fitted effect of over 40% in size; also: potency is read from the fitted curve at half-maximal effect)
# Procedure, shortened: (§2)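 Viability of cells (500 per well) is scored by luminescent CellTiter-Glo at 48 hr post-dosing. Eleven-point titrations are normalized to DMSO and empty controls and reduced to AUC values.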
# [6] = molecular target: Retinal dehydrogenase 2 (Homo sapiens) (UniProt O94788); test: qHTS for Inhibitors of the Aldehyde Dehydrogenase Family (ALDH1A2) Confirmation screens (AID 2061314); also: nearly all actives have a fitted effect of over 65% in size; also: potency is read from the fitted curve at half-maximal effect
# [7] = molecular target: Retinaldehyde dehydrogenase 3 (Homo sapiens) (UniProt P47895); test: qHTS for Inhibitors of the Aldehyde Dehydrogenase Family (ALDH1A3) Validation screen (AID 2061312); also: nearly all actives have a fitted effect of over 45% in size; also: potency is read from the fitted curve at half-maximal effect
# [8] = molecular target: Retinaldehyde dehydrogenase 3 (Homo sapiens) (UniProt P47895); test: qHTS for Inhibitors of the Aldehyde Dehydrogenase Family (ALDH1A3) Primary screen (AID 2061315); also: potency is read from the fitted curve at half-maximal effect
# [9] = molecular target: Aldehyde dehydrogenase 1A1 (Homo sapiens) (UniProt P00352); test: qHTS for Inhibitors of the Aldehyde Dehydrogenase Family (ALDH1A1) Confirmatory screens (AID 2061316); also: potency is read from the fitted curve at half-maximal effect; nearly all actives have a fitted effect of over 65% in size
# [10] = BET inhibitor-based combinations targeting novel dependencies in MECOM-rearranged (r) AML: SET-2 cell line (AID 2202231); settings: SET-2 AML cells viability, CellTiter-Glo luminescence, 48 h; viability: hits give low values, concentration not given here; also: nearly all actives have a fitted effect of over 35% in size; also: potency is read from the fitted curve at half-maximal effect;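 as to viability: plate controls were DMSO treated cells for no effect and wells without cells for full effect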
# Procedure, shortened: as §2
# [11] = BET inhibitor-based combinations targeting novel dependencies in MECOM-rearranged (r) AML: OCI-AML3 cell line (AID 2202232); settings: Potency: OCI-AML3 viability; also: nearly all actives have a fitted effect of over 35% in size; also: potency is read from the fitted curve at half-maximal effect
# Procedure, shortened: as §2
# [12] = BET inhibitor-based combinations targeting novel dependencies in MECOM-rearranged (r) AML: HNT-34 cell line (AID 2202234); also: nearly all actives have a fitted effect of over 35% in size; also: potency is read from the fitted curve at half-maximal effect
# Procedure, shortened: as §1
# [13] = BET inhibitor-based combinations targeting novel dependencies in MECOM-rearranged (r) AML: UCSD-AML1 cell line (AID 2202235); also: nearly all actives have a fitted effect of over 40% in size; also: potency is read from the fitted curve at half-maximal effect
# Procedure, shortened: as §1
# [14] = BET inhibitor-based combinations targeting novel dependencies in MECOM-rearranged (r) AML: AML-191 cell line (AID 2202236; also: nearly all actives have a fitted effect of over 35% in size; also: potency is read from the fitted curve at half-maximal effect)
# Procedure, shortened: as §2
# Cellular tumor antigen p53 (Homo sapiens), sequence (P04637 whole entry, looked up): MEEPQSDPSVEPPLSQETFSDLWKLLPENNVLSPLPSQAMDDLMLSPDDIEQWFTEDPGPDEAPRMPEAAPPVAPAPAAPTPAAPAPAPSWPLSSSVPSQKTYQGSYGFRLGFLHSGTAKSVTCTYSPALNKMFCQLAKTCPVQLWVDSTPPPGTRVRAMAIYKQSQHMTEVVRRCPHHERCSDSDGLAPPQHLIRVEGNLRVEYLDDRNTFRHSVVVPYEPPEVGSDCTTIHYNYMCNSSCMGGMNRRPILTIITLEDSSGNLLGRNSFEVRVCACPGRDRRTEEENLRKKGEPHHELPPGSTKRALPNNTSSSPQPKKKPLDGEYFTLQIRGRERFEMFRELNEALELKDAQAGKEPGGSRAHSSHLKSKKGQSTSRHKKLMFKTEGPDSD
smiles,measurement,setting,value
O=C1OCc2cc3cccc(O[C@@H]4O[C@H](CO)[C@@H](O)[C@H](O)[C@H]4O)c3c(O)c21,activation,[1],-11.5% (inactive)
same,Potency,[2],13.9 µM (active)
COc1ccc(Cn2ccc3ccc(C(=O)NO)cc32)cc1,activation,[1],20.3% (inactive) and -6.7% (inactive)
same,Potency,[3],inactive
same,Potency,[4],20.9 µM (active)
same,Potency,[5],18.6 µM (active)
COc1cc(O)c2c(c1)/C=C/C[C@H](O)[C@H](O)C(=O)/C=C\C[C@H](C)OC2=O,Potency,[1],10.7 µM (active)
same,Potency,[2],5.04 µM (active)
same,Potency,[6],5.04 µM (active)
C=CC(=O)N1CC(N2CCN(C(=O)CNc3cc(C4CC4)c(Cl)cc3O)CC2)C1,activation,[1],10% (inactive)
same,Potency,[2],4 µM (active)
same,Potency,[7],10 µM (active)
same,Potency,[8],2.51 µM (active)
same,Potency,[9],22.5 µM (active)
CN(C)Cc1c(C(=O)NCCOc2ccc(C(=O)NO)cc2)oc2ccccc12,Potency,[1],21.7 µM (active)
same,Potency,[3],inactive
same,Potency,[10],0.662 µM (active)
same,Potency,[11],0.59 µM (active)
same,Potency,[12],0.934 µM (active)
same,Potency,[13],0.662 µM (active)
same,Potency,[14],0.742 µM (active)
same,Potency,[5],0.934 µM (active)
O=c1ccc2ccc(O)c(O)c2o1,activation,[1],0.546% (inactive) and -34.3% (inactive)
same,Potency,[2],8.96 µM (active)
same,Potency,[6],inactive
O=C(/C=C/C=C/c1ccc2c(c1)OCO2)N1CCCCC1,activation,[1],-7.63% (inactive)
same,Potency,[3],inactive
same,viability,[10],96.4% (inactive)
same,Potency,[11],18.6 µM (active)
same,Potency,[12],inactive
same,Potency,[13],inactive
same,Potency,[14],inactive
same,Potency,[5],inactive
NC(=O)c1noc([C@H](CCCC2CCCCC2)CC(=O)NO)n1,activation,[1],-7.14% (inactive)
same,Potency,[3],inactive
same,Potency,[10],5.9 µM (active)
same,Potency,[11],14.8 µM (active)
same,Potency,[4],18.6 µM (active)
same,Potency,[12],2.95 µM (active)
same,Potency,[13],5.25 µM (active)
same,Potency,[14],3.72 µM (active)
same,Potency,[5],6.61 µM (active)
NC1(c2ccc(-c3nc4ccn5c(=O)[nH]nc5c4cc3-c3ccccc3)cc2)CCC1,activation,[1],26.3% (inactive) and 14.1% (inactive) and 3.82% (inactive)
same,Potency,[3],inactive
same,Potency,[10],20.9 µM (active)
same,Potency,[11],16.6 µM (active)
same,Potency,[4],13.2 µM (active)
same,Potency,[12],7.42 µM (active)
same,Potency,[13],14.8 µM (active)
same,Potency,[14],18.6 µM (active)
same,Potency,[5],18.6 µM (active)
Cc1cc(O)cc(Oc2cc(C)c(C(=O)O)c(O)c2)c1,activation,[1],-7.63% (inactive)
same,Potency,[2],22.5 µM (active)
same,Potency,[9],17.9 µM (active)
C=CC(=O)Nc1cccc(Nc2nc(Nc3ccc(NC4CN(CCF)C4)cc3OC)ncc2C(F)(F)F)c1,Potency,[1],7.57 µM (active)
same,Potency,[3],inactive
same,Potency,[10],18.6 µM (active)
same,Potency,[11],16.6 µM (active)
same,Potency,[4],2.63 µM (active)
same,Potency,[12],3.32 µM (active)
same,Potency,[13],9.34 µM (active)
same,Potency,[14],13.2 µM (active)
same,Potency,[5],13.2 µM (active)
CN1CCc2c(n(Cc3ccc(C(=O)NO)cc3)c3ccccc23)C1,activation,[1],23.6% (inactive)
same,Potency,[3],inactive
same,Potency,[4],20.9 µM (active)
same,Potency,[13],inactive
Cc1ccc(S(=O)(=O)Nc2cc(Cl)ccc2C(=O)Nc2nc(-c3ccccc3)cs2)cc1,activation,[1],7.51% (inactive)
same,Potency,[3],inactive
same,Potency,[8],inactive
same,Potency,[5],7.42 µM (active)
N#C/C(=C\c1ccc(O)c(O)c1)C(=O)Nc1ccccc1,activation,[1],-12.1% (inactive)
same,Potency,[2],2.25 µM (active)
Cn1nc(-c2ccc(C(F)(F)F)cc2)nc2c(=O)n(C)c(=O)nc1-2,Potency,[1],4.78 µM (active)
same,Potency,[7],2.51 µM (active)
CCCCOc1ccc(C(=O)Nc2ccc(F)cc2F)cc1,activation,[1],-9.74% (inactive) and -2.39% (inactive)
same,Potency,[3],inactive
same,Potency,[11],inactive
same,Potency,[12],inactive
same,Potency,[13],inactive
same,Potency,[14],inactive
same,Potency,[5],inactive
CNC(=O)c1ccccc1Nc1nc(Nc2ccc(N3CCOCC3)cc2OC)ncc1Cl,Potency,[1],3.06 µM (active) and 21.3 µM (active)
same,Potency,[3],inactive
same,Potency,[10],16.6 µM (active)
same,Potency,[11],0.833 µM (active)
same,Potency,[4],0.263 µM (active)
same,Potency,[12],1.32 µM (active)
same,Potency,[13],2.35 µM (active)
OCc1ccc(-c2ccc(-c3ccc(CO)s3)o2)s1,activation,[1],23.8% (inactive) and 25% (inactive)
same,Potency,[3],inactive
same,Potency,[4],13.2 µM (active)
same,Potency,[14],26.3 µM (active)
same,Potency,[5],26.3 µM (active)
CC(C(=O)O)c1ccc2c(c1)[nH]c1ccc(Cl)cc12 (stereo not drawn),activation,[1],8.47% (inactive) and -3.82% (inactive)
same,Potency,[2],15.9 µM (active)
same,Potency,[7],inactive
same,Potency,[6],6.34 µM (active)
same,Potency,[8],inactive
Cc1ccc([N+](=O)[O-])cc1S(=O)(=O)N(C)/N=C/c1cnc2ccc(Br)cn12,Potency,[1],0.213 µM (active)
same,Potency,[3],inactive
same,Potency,[10],0.166 µM (active)
same,Potency,[11],0.235 µM (active)
same,Potency,[4],0.0417 µM (active)
same,Potency,[12],0.166 µM (active)
same,Potency,[13],0.166 µM (active)
same,Potency,[14],0.166 µM (active)
same,Potency,[5],0.186 µM (active)

# Reference: PubChem BioAssay (NCATS)
